Measurements as given in PubChem BioAssay (NCATS).
“And” between values parts separate entries of the source, which are not always exact repeats. Equal values may be shown once. Records with an inconclusive call do not appear. The source made the active and inactive calls. Calls follow the shape of the dose curve; as a rule, active = well fitted curve in the direction sought with a large enough effect; inconclusive = small, poorly fitted or top-dose-only effect, or another doubt; inactive = no such curve, though single readings can be large; an effect the other way counts as inactive or inconclusive.

Legend:
CRL-7250 = normal cell line; experiment: Cytotoxic Profiling of Annotated Libraries Using Quantitative High-Throughput Screening (AID 1296008); conditions: Five cell lines viability, CellTiter-Glo ATP luminescence, 48-72 h; max response: active compounds read low; also: nearly all actives have a fitted effect of over 60% in size
How it was run: (§1)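 Cells exposed to compounds for 48 or 72 hr at 37 degrees Celsius. Viability read as ATP-coupled luminescence with CellTiter-Glo after 10 min at room temperature.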

HaCat [1] = experiment: as above; conditions: Five cell lines viability, CellTiter-Glo ATP luminescence, 48-72 h; max response: active compounds read low
How it was run: as §1

KB-3-1 = experiment: as above; conditions: Five cell lines viability, CellTiter-Glo ATP luminescence, 48-72 h; max response: active compounds read low
How it was run: as §1

NIH3T3 [2] = experiment: as above; conditions: Five cell lines viability, CellTiter-Glo ATP luminescence, 48-72 h; max response: active compounds read low
How it was run: as §1

HACAT [3] = experiment: qHTS assay to identify novel small-molecules to repurpose for Merkel cell carcinoma treatment (AID 1296009); conditions: MCC and control cell lines, CellTiter-Glo viability, 72 h; at 44.8 µM (top of the series) unless noted; also: nearly all actives have a fitted effect of over 60% in size; also: potency is read from the fitted curve at half-maximal effect
How it was run: (§2)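 Dose-response viability screen; 72 hr exposure at 37 degree celsius; CellTiter-Glo added, 10 min room temperature, luminescence read; RLUs scaled between no-cell and DMSO wells.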

HEK293T [4] = experiment: as above; conditions: MCC and control cell lines, CellTiter-Glo viability, 72 h; at 44.8 µM (top of the series) unless noted
How it was run: as §2

MCC-13 = experiment: as above; conditions: MCC and control cell lines, CellTiter-Glo viability, 72 h; series mostly up to 46 µM
How it was run: as §2

MCC-26 = experiment: as above; conditions: MCC and control cell lines, CellTiter-Glo viability, 72 h; series mostly up to 46 µM
How it was run: as §2

MKL-1 = experiment: as above; conditions: MCC and control cell lines, CellTiter-Glo viability, 72 h; series mostly up to 46 µM
How it was run: as §2

NIH3T3 [5] = experiment: as above; conditions: MCC and control cell lines, CellTiter-Glo viability, 72 h; series mostly up to 44.8 µM
How it was run: as §2

UISO = experiment: as above; conditions: MCC and control cell lines, CellTiter-Glo viability, 72 h; series mostly up to 46 µM
How it was run: as §2

WaGa = experiment: as above; conditions: MCC and control cell lines, CellTiter-Glo viability, 72 h; series mostly up to 46 µM
How it was run: as §2

C33A = experiment: Primary qHTS to identify gynecologic anti-cancer compounds using libraries of approved drugs and bioactive compounds (AID 1345084); conditions: Gynecologic cancer cell panel viability, ATPlite luminescence, 48 h; series mostly up to 57.5 µM; also: nearly all actives have a fitted effect of over 55% in size
How it was run: (§3)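 Cell viability after 48 h drug treatment, ATPlite luminescence readout; five doses.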

CAOV3 = experiment: as above; conditions: Gynecologic cancer cell panel viability, ATPlite luminescence, 48 h; series mostly up to 57.5 µM
How it was run: as §3

CASKI = experiment: as above; conditions: Gynecologic cancer cell panel viability, ATPlite luminescence, 48 h; series mostly up to 57.5 µM
How it was run: as §3

Es-2 = experiment: as above; conditions: Gynecologic cancer cell panel viability, ATPlite luminescence, 48 h; series mostly up to 57.5 µM
How it was run: as §3

HeLa = experiment: as above; conditions: Gynecologic cancer cell panel viability, ATPlite luminescence, 48 h; series mostly up to 57.5 µM
How it was run: as §3

Hek293T [6] = experiment: as above; conditions: Gynecologic cancer cell panel viability, ATPlite luminescence, 48 h, control line for the selectivity index; series mostly up to 57.5 µM
How it was run: as §3

MKL-2 = experiment: qHTS assay to identify novel small-molecules to repurpose for Merkel cell carcinoma treatment (AID 1296009); conditions: MCC and control cell lines, CellTiter-Glo viability, 72 h; series mostly up to 46 µM; also: nearly all actives have a fitted effect of over 60% in size; also: potency is read from the fitted curve at half-maximal effect
How it was run: as §2
% is scaled to controls: 0 for no effect and ±100 for the full control effect.

C[C@@H](O)[C@H]1C(=O)N2C(C(=O)OCOC(=O)C(C)(C)C)=C(SC3CN(C4=NCCS4)C3)[C@H](C)[C@H]12
inactive: max response (CRL-7250) 0.148% | outcome (HaCat [1]) | max response (KB-3-1) 8.8% | outcome (NIH3T3 [2]) | outcome (HACAT [3]) | outcome (HEK293T [4]) | Potency (MCC-13) | Potency (MCC-26) | Potency (MKL-1) | Potency (NIH3T3 [5]) | Potency (UISO) | Potency (WaGa)

CN(C)CCOc1cc(-c2cn[nH]c2)ccc1NC(=O)C1COc2ccccc2O1 (stereo not given)
inactive: outcome (CRL-7250) | outcome (HaCat [1]) | max response (KB-3-1) -7.59% and -3.43% | max response (NIH3T3 [2]) -6.62% | outcome (HACAT [3]) | Potency (MCC-26) | Potency (C33A) | Potency (CAOV3) | Potency (CASKI) | Potency (Es-2) | Potency (HeLa) | Potency (Hek293T [6])

COc1ccc2c(c1)c(C1=C(c3c[nH]c4ccccc34)C(=O)NC1=O)cn2CCCN(C)C
inactive: outcome (CRL-7250) | outcome (HaCat [1]) | max response (KB-3-1) -14.8% | max response (NIH3T3 [2]) 4.3% | outcome (HACAT [3]) | Potency (MCC-13) | Potency (MCC-26)

CCCCC(C=O)NC(=O)C(CC(C)C)NC(=O)OCc1ccccc1 (stereo not given)
inactive: max response (CRL-7250) -8.38% | outcome (HaCat [1]) | max response (KB-3-1) -12% | max response (NIH3T3 [2]) -21.8% | outcome (HACAT [3]) | Potency (MCC-13) | Potency (MCC-26) | Potency (MKL-1) | Potency (MKL-2) | Potency (UISO) | Potency (WaGa)

CC(=O)NCCC(=O)N[C@@H](CCC(N)=O)C(=O)N[C@@H](CO)C(=O)N[C@@H](CCC(N)=O)C(=O)N[C@@H](CCC(N)=O)C(=O)N[C@H](C(=O)N[C@@H](Cc1ccccc1)C(=O)N[C@]1(C)CCCCCCC=CCCC[C@@](C)(C(=O)N[C@@H](CCC(N)=O)C(=O)N[C@@H](CC(N)=O)C(N)=O)NC(=O)[C@H](CC(C)C)NC(=O)[C@H](CC(C)C)NC(=O)[C@@H](CCCNC(=N)N)NC(=O)[C@H](Cc2c[nH]c3ccccc23)NC(=O)[C@H](CC(C)C)NC(=O)[C@H](CC(N)=O)NC1=O)[C@H](C)O
inactive: max response (CRL-7250) 1.13% | outcome (HaCat [1]) | outcome (KB-3-1) | max response (NIH3T3 [2]) 0.272% | outcome (HACAT [3]) | Potency (MCC-13) | Potency (MCC-26) | Potency (MKL-1) | Potency (UISO) | Potency (WaGa)

CCC[C@@H](NC(=O)[C@@H]1[C@H]2CCC[C@@H]2CN1C(=O)[C@@H](NC(=O)[C@@H](NC(=O)c1cnccn1)C1CCCCC1)C(C)(C)C)C(=O)C(=O)NC1CC1
inactive: outcome (CRL-7250) | outcome (HaCat [1]) | outcome (KB-3-1) | outcome (NIH3T3 [2]) | outcome (HACAT [3]) | Potency (MCC-13) | Potency (MCC-26) | Potency (MKL-1) | Potency (MKL-2) | Potency (NIH3T3 [5]) | Potency (UISO) | Potency (WaGa)

CCCCC[C@H](O)C=C[C@H]1[C@H](O)CC(=O)[C@H]1CCCCCCC(=O)O
inactive: max response (CRL-7250) -0.21% | max response (HaCat [1]) -1.7% | max response (KB-3-1) -2.88% | max response (NIH3T3 [2]) -0.203% | Potency (MCC-13) | Potency (MCC-26) | Potency (MKL-1)

C#C[C@]1(O)CC[C@H]2[C@H]3CCc4cc(OC)ccc4[C@H]3CC[C@@]21C
inactive: max response (CRL-7250) -5.04% | max response (HaCat [1]) 0.906% | max response (KB-3-1) -15.5% | max response (NIH3T3 [2]) 2.86% | Potency (MCC-13) | Potency (MCC-26) | Potency (MKL-1) | Potency (MKL-2) | Potency (UISO) | Potency (WaGa)

COC1CCC(C(=O)c2ccc3nc4c(cc3c2)CCCO4)CC1 (stereo not given)
inactive: outcome (CRL-7250) | outcome (HaCat [1]) | max response (KB-3-1) -15.4% | max response (NIH3T3 [2]) -7.67% | outcome (HACAT [3]) | Potency (MCC-13) | Potency (MKL-1) | Potency (MKL-2) | Potency (WaGa)

CCCCN(CCCC)CC(O)c1cc(Cl)cc2c1-c1ccc(Cl)cc1C2=Cc1ccc(Cl)cc1 (stereo not given)
inactive: max response (CRL-7250) -1.5% | outcome (HaCat [1]) | max response (KB-3-1) 3.8% | outcome (NIH3T3 [2]) | outcome (HACAT [3]) | Potency (MCC-13) | Potency (MCC-26) | Potency (MKL-1) | Potency (MKL-2) | Potency (NIH3T3 [5]) | Potency (UISO) | Potency (WaGa)

CCCCC[C@H](O)C=C[C@H]1[C@H](O)CC(=O)[C@H]1CC=CCCCC(=O)O
inactive: max response (CRL-7250) 2.95% | outcome (HaCat [1]) | outcome (KB-3-1) | max response (NIH3T3 [2]) -18.8% | outcome (HACAT [3]) | Potency (MCC-13) | Potency (MCC-26) | Potency (C33A) | Potency (CAOV3) | Potency (CASKI) | Potency (Es-2) | Potency (HeLa) | Potency (Hek293T [6])
active: Potency (MKL-2) 16.6 µM

Cc1nc(C(=O)NCC(=O)O)c(O)c2ccc(Oc3ccccc3)cc12
inactive: max response (CRL-7250) -26.8% | outcome (HaCat [1]) | max response (KB-3-1) -6.73% and -11.5% | max response (NIH3T3 [2]) -5.42% and -6% | outcome (HACAT [3]) | Potency (MCC-13) | Potency (MCC-26) | Potency (MKL-1) | Potency (MKL-2) | Potency (UISO) | Potency (WaGa) | Potency (C33A) | Potency (CAOV3) | Potency (CASKI) | Potency (Es-2) | Potency (HeLa) | Potency (Hek293T [6])

CCOC(=O)N1CCN([N+]([O-])=NOc2cc(ON=[N+]([O-])N3CCN(C(=O)OCC)CC3)c([N+](=O)[O-])cc2[N+](=O)[O-])CC1
inactive: outcome (CRL-7250) | outcome (HaCat [1]) | outcome (KB-3-1) | outcome (NIH3T3 [2]) | outcome (HACAT [3]) | Potency (NIH3T3 [5])
active: Potency (MKL-2) 23.5 µM
